Bioassay records: PubChem, National Center for Advancing Translational Sciences (NCATS)
Only some compounds are listed: those with a hit (about 1.8% of all), similar ones and a draw of the others.
PGK inhibitor: inhibitors of T. brucei phosphoglycerate kinase. PGK/GAPDH coupled, Kinase-Glo luminescence, 60 min. Potency, µM (titrated, usually from 57.5 µM), inactives show top-dose activity change, negative = inhibition, usual class: inhibitors. 380,000 tested, 0.043% active; note: % is set by controls: 0 for no effect and ±100 for the full control effect; nearly all actives have a fitted effect of over 60% in size
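Luminescent ATP detection (Kinase-Glo Plus) follows a 60-minute room-temperature incubation, with wells lacking PGK as controls. Buffer: 100 mM TEA (pH 7.6), 5 mM MgCl2, 0.01% Tween-20. Coupling enzyme GAPDH (100 nM final) supplies unstable 1,3-BPG in-well.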
Tb PFK inh: T. brucei PFK enzyme inhibition | O15648 | T. brucei PFK, ADP-Glo luminescence | Potency, µM (series often up to 57.5 µM), without a hit: top-dose activity, negative = inhibition, actives largely listed as inhibitors | 330,000 tested, 0.17% active;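 note: 0% = uninhibited 1x PFK enzyme wells and -100% = no-enzyme wells; nearly all actives have a fitted effect of over 60% in size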
Target sequence (O15648 whole entry, looked up): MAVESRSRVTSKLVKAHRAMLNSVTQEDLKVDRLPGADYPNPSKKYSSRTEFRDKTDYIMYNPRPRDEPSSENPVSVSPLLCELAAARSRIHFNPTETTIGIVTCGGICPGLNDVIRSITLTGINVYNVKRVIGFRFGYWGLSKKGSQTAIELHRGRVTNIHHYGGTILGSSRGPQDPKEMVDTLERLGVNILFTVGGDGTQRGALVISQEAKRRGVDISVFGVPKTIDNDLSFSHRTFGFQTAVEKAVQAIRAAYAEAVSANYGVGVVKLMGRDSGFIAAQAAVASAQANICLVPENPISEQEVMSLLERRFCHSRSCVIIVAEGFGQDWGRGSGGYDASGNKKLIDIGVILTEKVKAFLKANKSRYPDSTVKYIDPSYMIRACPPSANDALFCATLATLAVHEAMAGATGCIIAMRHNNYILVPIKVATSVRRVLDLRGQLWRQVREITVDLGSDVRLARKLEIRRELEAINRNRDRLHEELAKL
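Activity is normalized to no-enzyme wells (full inhibition) and 1.25 nM enzyme wells (no inhibition). Reaction: 0.5 mM F6P, 0.1 mM ATP, 45 min RT, ADP-Glo luminescence; concentration-response curves fitted and classed by quality.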
GLP-1R inv ag: acts as inverse agonist at human GLP-1 receptor; HEK293 GLP-1R CRE-luciferase, luminescence, 24 h; GLP-1R form is constitutively active; 410,000 tested, 1.6% active; P43220; Potency, µM (titrated, usually from 38.3 µM), without a hit: top-dose activity change, negative = inhibition, actives largely listed as inhibitors; note: % is set by controls: 0 for no effect and ±100 for the full control effect; nearly all actives have a fitted effect of over 55% in size
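qHTS in 1536-well format: reporter HEK293 cells expressing constitutive GLP-1R activity in DMEM + 10% Nu serum, 24 hr with compounds at 37 deg C, luminescence read after 12 min with detection reagent.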
GLP-1R agonist: GLP-1 receptor (human) agonism; HEK293 GLP-1R CRE-luciferase, luminescence, 4-6 h; cells express a hypersensitive GLP-1R form; P43220; AID 624172; Potency, µM (highest dose often 45.6 µM), without a hit: at the top dose activation, usual class: activators; 380,000 tested, 0.007% active; note: % of control where 0% means no effect
Pin1 inhibitor: inhibitors of human Pin1 | 390,000 tested, 0.009% active | Pin1 FP peptide displacement, HiFluor488, 10 min | Q13526 | Potency, µM (highest dose often 115 µM), for inactives: at the top dose activity, negative = inhibition, most hits filed as inhibitors; active = well fitted inhibition curve with a large enough effect in the polarisation, with a control signal flat, not every such curve was filed as active; inconclusive = small, poorly fitted or top-dose-only effect, or effect the other way, or a change in a side signal; inactive = no such curve, though single readings can be large or run the other way; the % refers to the polarisation; note: % is set by controls: 0 for no effect and ±100 for the full control effect
Target sequence (Q13526 whole entry, looked up): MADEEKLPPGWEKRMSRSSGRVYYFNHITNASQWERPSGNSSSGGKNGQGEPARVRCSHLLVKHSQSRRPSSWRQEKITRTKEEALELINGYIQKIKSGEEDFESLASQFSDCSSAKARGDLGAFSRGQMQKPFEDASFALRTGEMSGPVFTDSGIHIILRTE
GLP1R cytotox: cytotoxicity counter-screen for GLP-1 receptor inverse agonists. HEK293 cAMP-luciferase reporter cells, luminescence, 24 h. Potency, µM (titrated, usually from 38.3 µM), without a hit: at the top dose activity change, negative = inhibition, hits mostly inhibitors. 410,000 tested, 0.13% active. AID 624418;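 note: loss of luciferase light is scored as toxicity; % is set by controls: 0 for no effect and ±100 for the full control effect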
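Here, cytotoxicity is scored as loss of luminescence. The MLSMR collection was tested on cells seeded in medium containing 10% Nu serum, with a 24 hr compound exposure preceded by 12 hours of culture.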
* hit, by the source's call. Unless noted, calls come from the whole dose curve; as a rule, active = well fitted curve in the direction sought with a large enough effect; inconclusive = small, poorly fitted or top-dose-only effect, or another doubt; inactive = no such curve, though single readings can be large; an effect the other way counts as inactive or inconclusive. Potency is the fitted concentration of half-maximal effect.

For COC(=O)c1cc(NC(=O)c2cc(C(C)(C)C)nn2Cc2ccc(F)cc2)ccc1N1CCOCC1 the results were PGK inhibitor -11.4%, Tb PFK inh 2.2%, GLP-1R inv ag 3.55µM*, GLP-1R agonist -1.5%, Pin1 inhibitor 0.4% and GLP1R cytotox -26.6%.
`CCCC1=Nc2cc(C(=O)NCCCOC(C)C)ccc2Sc2ccccc21` gave PGK inhibitor 6.0%, Tb PFK inh 5.2%, GLP-1R inv ag 2.7%, GLP-1R agonist 5.2%, Pin1 inhibitor 6.0% and GLP1R cytotox -23.1%.
COc1ccc(C2/C=C\CN(C(=O)c3ccc(C)cc3)C(C)C(=O)N2Cc2ccc(F)cc2)cc1 (stereo not given) was read as Pin1 inhibitor -2.7%.
CN1CCCC(CC2Oc3ccccc3Sc3ccccc32)C1 (stereo not given) was read as PGK inhibitor -9.0%, Tb PFK inh -6.4%, GLP-1R inv ag 5.62µM*, GLP-1R agonist -3.1%, Pin1 inhibitor -0.8% and GLP1R cytotox inconclusive.
Screening COc1ccc(-c2nnc(SCC(=O)N(C)Cc3ccccc3)o2)cc1OC returned PGK inhibitor inactive, GLP-1R inv ag 5.0%, Pin1 inhibitor 10.8% and GLP1R cytotox -2.4%.
Screening CCSc1ncc(Cl)c(C(=O)N(Cc2ccc(N(C)C)cc2)Cc2ccco2)n1 returned GLP-1R inv ag inconclusive, Pin1 inhibitor -2.1% and GLP1R cytotox -4.6%.
For O=C(CC(c1ccccc1)c1ccccc1O)NCc1ccccc1Cl (stereo not given) the results were PGK inhibitor -0.9%, Tb PFK inh -2.5%, GLP-1R inv ag 10µM*, GLP-1R agonist -10.2%, Pin1 inhibitor 2.7% and GLP1R cytotox -15.3%.
C/C=C/c1cnc2c(c1)C(=O)N([C@H](C)CO)C[C@H](C)[C@@H](CN(C)C(=O)CN1CCOCC1)O2 was read as PGK inhibitor -1.6%, GLP-1R inv ag 14.3%, GLP-1R agonist -5.3% and GLP1R cytotox -14.5%.
Cc1[nH]n(-c2ccccc2)c(=O)c1/C=N/N1CCOCC1 was read as PGK inhibitor 6.1%, Tb PFK inh 4.1%, GLP-1R inv ag 15.2%, GLP-1R agonist 6.1%, Pin1 inhibitor -2.8% and GLP1R cytotox 2.3%.
`O=C(Nc1ccn(Cc2ccccc2F)n1)c1ccc(COc2cccc(Br)c2)cc1` gave PGK inhibitor -0.3%, Tb PFK inh 1.1%, GLP-1R inv ag 3.16µM*, GLP-1R agonist -11.2%, Pin1 inhibitor 4.6% and GLP1R cytotox -1.7%.
For CCc1ccc(Nc2n[n+](-c3ccccc3)c(-c3c(Cl)cccc3Cl)s2)cc1 the results were PGK inhibitor -4.7%, Tb PFK inh 0.2%, GLP-1R inv ag inconclusive, GLP-1R agonist 0.9%, Pin1 inhibitor -3.7% and GLP1R cytotox 7.94µM*.
`COc1ccc(C2/C=C\CN(C(=O)c3ccc(C)cc3)[C@H](Cc3ccccc3)C(=O)N2Cc2ccc(F)cc2)cc1` (stereo not given in full) gave PGK inhibitor -9.6%, Tb PFK inh 1.4%, GLP-1R inv ag 10µM*, GLP-1R agonist -0.4%, Pin1 inhibitor 11.4% and GLP1R cytotox -7.8%.
For COCCNC(=O)CN(c1cc(C(F)(F)F)ccc1Cl)S(C)(=O)=O the results were Tb PFK inh -1.7%, GLP-1R inv ag 2.2%, GLP-1R agonist -5.1%, Pin1 inhibitor 9.8% and GLP1R cytotox 4.0%.
CC(C)(C)c1ccc(OCCCCCCN2CCNCC2)cc1 was read as PGK inhibitor 8.7%, GLP-1R inv ag 3.98µM*, GLP-1R agonist 6.3%, Pin1 inhibitor -0.6% and GLP1R cytotox inconclusive.
Screening CN(CC(=O)NCCCc1ccccc1)Cc1ccc(Br)cc1 returned PGK inhibitor -9.2%, Tb PFK inh -1.5%, GLP-1R inv ag inconclusive, GLP-1R agonist 1.2%, Pin1 inhibitor 1.3% and GLP1R cytotox 0.0%.
CN(CC(=O)Nc1ccc(OC(F)(F)F)cc1)C(=O)Cc1cccs1 was read as PGK inhibitor -9.5%, Tb PFK inh -6.4%, GLP-1R inv ag 11.2µM*, GLP-1R agonist 3.9%, Pin1 inhibitor -3.1% and GLP1R cytotox -3.4%.
`NC(=O)c1ccc(-c2ncc(-c3ccccc3)o2)cc1` gave PGK inhibitor -3.0%, Tb PFK inh 2.8%, GLP-1R inv ag 5.62µM*, GLP-1R agonist -4.7%, Pin1 inhibitor 8.1% and GLP1R cytotox 5.3%.
Screening CCCCSCCCNC(=O)c1c[nH]c2ccc(S(=O)(=O)Nc3cccc(OC)c3)cc2c1=O returned PGK inhibitor 9.8%, GLP-1R inv ag 6.4%, Pin1 inhibitor -0.8% and GLP1R cytotox -0.3%.
Screening Cc1c(P(=S)(c2ccccc2)c2ccccc2)c2ccccc2n1CCc1ccccc1 returned Pin1 inhibitor -3.0%.
Screening CN(c1ccccc1)C(CNS(=O)(=O)c1ccccc1)c1ccccc1 (stereo not given) returned GLP-1R inv ag inconclusive, Pin1 inhibitor 1.4% and GLP1R cytotox 7.7%.
`CCn1c(=O)c2sccc2n2c(CCCC(=O)Nc3ccc(Oc4ccccc4)cc3)nnc12` gave PGK inhibitor -8.9%, GLP-1R inv ag 6.0%, Pin1 inhibitor 3.3% and GLP1R cytotox -15.7%.
CCOc1ccc(-c2nnc(-c3ccc(OC)cc3)o2)cc1 was read as PGK inhibitor -9.6%, Tb PFK inh -0.6%, GLP-1R inv ag 13.8%, GLP-1R agonist -14.0%, Pin1 inhibitor 0.5% and GLP1R cytotox -12.0%.
For CCN1C(=O)S/C(=C/c2cn(C)c3ccccc23)C1=O the results were PGK inhibitor inactive, Tb PFK inh 3.6%, GLP-1R inv ag 0.5%, GLP-1R agonist 1.0%, Pin1 inhibitor -3.2% and GLP1R cytotox 5.5%.
`O=C(Nc1ccc(F)cc1Cl)C1CCN(c2ncnc3c2nc2n3CCCCC2)CC1` gave PGK inhibitor inactive, GLP-1R inv ag -14.4%, Pin1 inhibitor -13.2% and GLP1R cytotox -13.7%.
`O=C(NCCC1=CCCCC1)c1ccc(Cl)c(S(=O)(=O)N2CCCCC2)c1` gave PGK inhibitor -0.5%, Tb PFK inh -1.2%, GLP-1R inv ag 3.55µM*, GLP-1R agonist 7.9%, Pin1 inhibitor 18.1% and GLP1R cytotox 1.8%.
CC(C)(C)c1ccc(C(=O)N2CCC(=O)N(C(COCc3ccccc3)Cc3ccccc3)CC2)cc1 (stereo not given) was read as PGK inhibitor inactive, Tb PFK inh -6.2%, GLP-1R inv ag inconclusive, GLP-1R agonist 6.5%, Pin1 inhibitor 0.4% and GLP1R cytotox inconclusive.
Screening CC(NC(=O)c1ccc(Br)cc1)c1ccc2c(c1)CCCC2 (stereo not given) returned PGK inhibitor 0.0%, Tb PFK inh 1.0%, GLP-1R inv ag 10µM*, GLP-1R agonist 1.8%, Pin1 inhibitor 24.6% and GLP1R cytotox -1.5%.
`CCN(CC(=O)Nc1ccccc1C(F)(F)F)C(=O)CCOc1ccccc1C` gave PGK inhibitor -9.1%, Tb PFK inh -3.1%, GLP-1R inv ag inconclusive, GLP-1R agonist 4.5%, Pin1 inhibitor -2.4% and GLP1R cytotox -3.3%.
Fc1ccc(NC(=S)Nc2cc(-c3ccccc3)[nH]n2)cc1Cl was read as PGK inhibitor inactive, Tb PFK inh -19.0%, GLP-1R inv ag inconclusive, GLP-1R agonist 1.5%, Pin1 inhibitor 0.0% and GLP1R cytotox 12.6µM*.
